This passage reports Potency results from PubChem BioAssay (NCATS).

Structures are written as SMILES. Results filed as inconclusive are left out. The source made the active and inactive calls. Calls come from the whole dose curve; as a rule, active = well fitted curve in the direction sought with a large enough effect; inconclusive = small, poorly fitted or top-dose-only effect, or another doubt; inactive = no such curve, though single readings can be large; an effect the other way counts as inactive or inconclusive.

Assay [1] can be described thus: qHTS of pediatric cancer cell lines to identify multiple opportunities for drug repurposing: Primary screen for Rh30 cells (AID 1347107). Note: nearly all actives have a fitted effect of over 75% in size. A digest of the protocol: (§1)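 Viability after 48 h compound treatment at 37C, 500-1,000 cells/well, read as ATP luminescence with CellTiter-Glo. Primary screens used 11-point (MIPE, 0.78 nM-46 µM) or 8-point (NPC, 0.59 nM-46 µM) final concentrations; follow-up screens used 11-point dilutions.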
On the technique in general: qHTS replaces the single test concentration by a dilution series.

Assay [2] in a line: qHTS of pediatric cancer cell lines to identify multiple opportunities for drug repurposing: Primary screen for Rh41 cells (AID 1347108). Note: nearly all actives have a fitted effect of over 70% in size. A digest of the protocol: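 Plated cells (500-1,000 per well, growth media) were allowed to settle for 5 hours, treated with compound dilutions for 48 hours, then lysed with CellTiter-Glo for 15 min at room temperature before luminescence reading.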

A short description of assay [3]: qHTS of pediatric cancer cell lines to identify multiple opportunities for drug repurposing: Confirmatory screen for NB1643 cells (AID 1347109). Note: nearly all actives have a fitted effect of over 45% in size. A digest of the protocol:
as §1

The nature of assay [4]: qHTS of pediatric cancer cell lines to identify multiple opportunities for drug repurposing: Confirmatory screen for A673 cells (AID 1347110). Note: nearly all actives have a fitted effect of over 65% in size. A digest of the protocol: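 A673 cells at 500-1,000 cells/well were dosed 5 h after plating, in dilution series up to 46 uM final; primary runs used 8 or 11 points and confirmatory runs used 11 points. Viability was read by CellTiter-Glo luminescence after 48 h, against DMSO and 2.3 uM bortezomib controls.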

Assay [5] is described as follows: qHTS of pediatric cancer cell lines to identify multiple opportunities for drug repurposing: Confirmatory screen for SK-N-MC cells (AID 1347111).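 Note: cells exposed to compound for 48 h before the readout; nearly all actives have a fitted effect of over 70% in size.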 A digest of the protocol:
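SK-N-MC cells at 500-1,000 cells/well in growth media were pre-incubated 5 h, then exposed to compounds at 11-point dilutions for 48 h at 37 degrees C, 5% CO2. Viability was read as CellTiter-Glo luminescence.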

Assay [6] in a line: qHTS of pediatric cancer cell lines to identify multiple opportunities for drug repurposing: Confirmatory screen for LAN-5 cells (AID 1347113). Note: nearly all actives have a fitted effect of over 65% in size. A digest of the protocol: as §1
Assay [7] can be described thus: qHTS of pediatric cancer cell lines to identify multiple opportunities for drug repurposing: Confirmatory screen for SJ-GBM2 cells (AID 1347116). Note: nearly all actives have a fitted effect of over 60% in size. A digest of the protocol:
(§2)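 Viability measured as metabolically active cells via CellTiter-Glo luminescence following 48 hours of compound exposure, 11-point dilutions in confirmatory testing. 500-1,000 cells/well plated 5 hours before dosing; controls were DMSO and 2.3 µM bortezomib.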

Assay [8] can be described thus: qHTS of pediatric cancer cell lines to identify multiple opportunities for drug repurposing: Confirmatory screen for BT-37 cells (AID 1347117). Note: nearly all actives have a fitted effect of over 55% in size. A digest of the protocol: as §1
A short description of assay [9]: qHTS of pediatric cancer cell lines to identify multiple opportunities for drug repurposing: Confirmatory screen for TC32 cells (AID 1347118). Note: nearly all actives have a fitted effect of over 65% in size. A digest of the protocol: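 Luminescent CellTiter-Glo read-out of metabolically active TC32 cells after 48 h compound exposure. Primary: MIPE 11-point, 0.78 nM–46 µM; NPC 8-point, 0.59 nM–46 µM. Confirmatory: 11-point dilutions.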

A short description of assay [10]: qHTS of pediatric cancer cell lines to identify multiple opportunities for drug repurposing: Confirmatory screen for MG 63 (6-TG R) cells (AID 1347119). Note: nearly all actives have a fitted effect of over 55% in size. A digest of the protocol: as §1
Assay [11] is described as follows: qHTS of pediatric cancer cell lines to identify multiple opportunities for drug repurposing: Confirmatory screen for Rh41 cells (AID 1347123). Note: nearly all actives have a fitted effect of over 60% in size. A digest of the protocol: as §1
Assay [12] in a line: qHTS of pediatric cancer cell lines to identify multiple opportunities for drug repurposing: Confirmatory screen for RD cells (AID 1347124).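 Note: cells exposed to compound for 48 h before viability readout; nearly all actives have a fitted effect of over 65% in size.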 A digest of the protocol:
as §1

Assay [13] can be described thus: qHTS of pediatric cancer cell lines to identify multiple opportunities for drug repurposing: Confirmatory screen for Rh18 cells (AID 1347125). Note: nearly all actives have a fitted effect of over 55% in size. A digest of the protocol: as §1
Assay [14] is described as follows: qHTS of pediatric cancer cell lines to identify multiple opportunities for drug repurposing: Confirmatory screen for Rh30 cells (AID 1347126). Note: nearly all actives have a fitted effect of over 55% in size. A digest of the protocol:
as §1

Assay [15] is described as follows: qHTS of pediatric cancer cell lines to identify multiple opportunities for drug repurposing: Confirmatory screen for BT-12 cells (AID 1347112). Note: nearly all actives have a fitted effect of over 55% in size. A digest of the protocol: as §1
Assay [16] is described as follows: qHTS of pediatric cancer cell lines to identify multiple opportunities for drug repurposing: Confirmatory screen for DAOY cells (AID 1347114). Note: nearly all actives have a fitted effect of over 65% in size. A digest of the protocol: as §2
Assay [17] is described as follows: qHTS of pediatric cancer cell lines to identify multiple opportunities for drug repurposing: Confirmatory screen for NB-EBc1 cells (AID 1347115). Note: nearly all actives have a fitted effect of over 45% in size. A digest of the protocol: as §1
Assay [18] in a line: qHTS of pediatric cancer cell lines to identify multiple opportunities for drug repurposing: Confirmatory screen for U-2 OS cells (AID 1347122). Note: nearly all actives have a fitted effect of over 65% in size. A digest of the protocol:
as §1

Assay [19] can be described thus: qHTS of pediatric cancer cell lines to identify multiple opportunities for drug repurposing: Confirmatory screen for control Hh wild type fibroblast cells (AID 1347121). Note: nearly all actives have a fitted effect of over 70% in size. A digest of the protocol:
as §1
Potency is the fitted concentration of half-maximal effect.

Consider `CCn1nnc2c(N3CCOCC3)nc(-c3ccc(NC(=O)Nc4ccc(C(=O)N5CCN(C)CC5)cc4)cc3)nc21`, for which the Potency in assay [1] is 7430 nM (active); in assay [2], 93.5 nM (active); in [3], 1850 nM (active); in [4], 585 nM (active); in assay [5], 657 nM (active); in [6], 522 nM (active). In addition, the Potency in [7] is 737 nM (active); in assay [8] it was 329 nM (active); in assay [9] it was 293 nM (active); in assay [10], 293 nM (active); in assay [11], 522 nM (active); in [12], 414 nM (active). The figures for the Potency in [13] and in [14] were 1040 nM (active) and 928 nM (active), respectively.

`CC(C)c1nn(-c2c(Cl)cccc2Cl)c2nc(Cc3ccc(OCCO)cc3)[nH]c(=O)c12`: the Potency entry in assay [1], in [3] and in [17] was “inactive” in each case. Besides, the Potency in assay [2] was 372 nM (active); in [4], 131 nM (active); in assay [5], 117 nM (active); in assay [15] it was 82.7 nM (active); in [6], 41.4 nM (active); in assay [16], 208 nM (active). For the same compound, the Potency in [8] is 82.7 nM (active); in [9], 131 nM (active); in assay [18] it was 82.7 nM (active); in [11], 131 nM (active); in assay [12] it was 208 nM (active).

With `COc1ccc(-c2cc3c(C)nc(N)nc3n(C3CCC(OCCO)CC3)c2=O)cn1` (centres undefined), the Potency in assay [1] was 4180 nM (active); in [2], 118 nM (active); in [4] it was 1170 nM (active). In addition, the Potency result in [3], in assay [15], in assay [6], in assay [16], in [17] and in [7] was “inactive” throughout. Besides, the Potency result in assay [8], in assay [10], in assay [19], in assay [18], in assay [12] and in assay [13] was “inactive” in each case. Further, in [14], the Potency entry was “inactive”.

As for `Cc1[nH]nc2ccc(-c3cncc(OC[C@@H](N)Cc4ccccc4)c3)cc12`, the Potency result in assay [1] was “inactive”. Further, the Potency is 4690 nM (active) in assay [2]; 1510 nM (active) in assay [4]; 2330 nM (active) in assay [5]; 9270 nM (active) in [15]; 3290 nM (active) in assay [6]; 4270 nM (active) in assay [16]. In addition, the Potency is 2930 nM (active) in assay [8]; 2930 nM (active) in [9]; 3690 nM (active) in assay [10]; 23300 nM (active) in assay [19]; 8270 nM (active) in [13]; 47900 nM (active) in assay [14].

As to `CC=CC1=C(C(=O)O)N2C(=O)[C@H](NC(=O)[C@H](N)c3ccc(O)cc3)[C@@H]2SC1`, the Potency result in assay [1], in [2], in assay [3], in assay [15], in [6] and in [16] was “inactive” in each case. Further, the Potency entry in assay [17], in [8], in assay [10], in [19], in [18] and in assay [11] was “inactive” in each case. Also, the Potency result in assay [12], in assay [13] and in assay [14] was “inactive” each time.

Regarding `CN(C)Cc1c(C(=O)NCCOc2ccc(C(=O)NO)cc2)oc2ccccc12`, the Potency is 4690 nM (active) in [1]; 1480 nM (active) in assay [2]; 465 nM (active) in assay [3]; 1310 nM (active) in assay [4]; 585 nM (active) in [5]; 8270 nM (active) in assay [15]. Besides, the Potency was 928 nM (active) in assay [6]; 2610 nM (active) in [16]; 1850 nM (active) in [17]; 1470 nM (active) in [7]; 1170 nM (active) in assay [8]; 737 nM (active) in assay [9]. Further, the Potency in [10] is 1470 nM (active); in [18], 657 nM (active); in assay [11], 293 nM (active); in assay [12], 1650 nM (active); in [13], 827 nM (active); in assay [14], 1650 nM (active).

For `O=C(O)[C@H](Cc1c[nH]c2ccccc12)N1C(=O)c2ccccc2C1=O`, the Potency entry in assay [1] and in [2] was “inactive” each time.

Take `Cc1ccc(C(=O)Nc2ccc(CN3CCN(C)CC3)c(C(F)(F)F)c2)cc1C#Cc1cnc2cccnn12`: the Potency in assay [1] was 14800 nM (active); in [2], 9350 nM (active); in assay [4] it was 4650 nM (active); in assay [5] it was 3.3 nM (active); in [15] it was 8270 nM (active); in assay [16] it was 8270 nM (active). Moreover, the Potency in assay [9] is 3.7 nM (active); in assay [18] it was 2930 nM (active); in [11], 585 nM (active); in assay [12], 20800 nM (active); in assay [13], 10400 nM (active); in [14], 5220 nM (active). Further, the Potency result in assay [10] and in assay [19] was “inactive” each time.

Regarding `CC(C)c1cc(C(=O)N2Cc3ccc(CN4CCN(C)CC4)cc3C2)c(O)cc1O`, the Potency result in assay [1] and in [19] was “inactive” in each case. The Potency was 369 nM (active) in assay [3]; 293 nM (active) in [4]; 585 nM (active) in assay [5]; 16500 nM (active) in assay [15]; 465 nM (active) in [6]; 414 nM (active) in assay [8]. Besides, the Potency in [9] is 465 nM (active); in assay [18] it was 414 nM (active); in assay [11], 585 nM (active); in assay [12] it was 522 nM (active); in assay [13], 657 nM (active); in assay [14], 585 nM (active).

For the compound `O=C(Nc1ncc(-c2cc(C(F)F)nn2-c2c(Cl)cccc2Cl)s1)C1CC1`, in assay [1], the Potency result was “inactive”. Moreover, the Potency is 1170 nM (active) in assay [3]; 293 nM (active) in assay [4]; 414 nM (active) in assay [5]; 4650 nM (active) in assay [6]; 329 nM (active) in [16]; 1040 nM (active) in [8]. For the same compound, the Potency in [9] is 369 nM (active); in assay [10] it was 329 nM (active); in [18], 1040 nM (active); in assay [11], 928 nM (active); in [12] it was 827 nM (active); in [14] it was 13100 nM (active).

`COc1cc2c(NC3CCN(C(C)C)CC3)nc(C3CCCCC3)nc2cc1OCCCN1CCCC1`: the Potency is 18700 nM (active) in [1]; 11800 nM (active) in assay [2]; 18500 nM (active) in assay [4]; 4140 nM (active) in assay [5]; 9270 nM (active) in assay [16]; 26100 nM (active) in assay [8]. Further, the Potency in [9] was 4140 nM (active); in [12] it was 26100 nM (active). In addition, the Potency entry in assay [19], in [18] and in assay [14] was “inactive” each time.
